# Inconclusive results are not listed. A call without a number means that no potency is given here. Activity calls are given as the source filed them. Unless noted, calls follow the shape of the dose curve; as a rule, active = well fitted curve in the direction sought with a large enough effect; inconclusive = small, poorly fitted or top-dose-only effect, or another doubt; inactive = no such curve, though single readings can be large; an effect the other way counts as inactive or inconclusive. *1 amine or outer side, *2 acyl side, *3 side chain or, on linkers, in order; H or OH if unused. Where a SMILES comes first, the peptide text is derived from it. [ ]: non-standard residue; d: D form. The star is where a group is joined. ξ: configuration not given here. X9 = CCC(C)(N*)C(=O)C1CC[C@@H](C(=O)N[C@@H](Cc2ccccc2)C(=O)NCC(=O)O)N1; X8 = O=C([C@@H]1CC(O)CN1[*:1])[*:2]; X13 = O=C(C(CC(O)CO)O[*:1])[*:2]; aIle = CC[C@@H](C)[C@H](N)C(=O)O; Thr(3ξ) = CC(O)[C@H](N)C(=O)O; NMeV = CN[CH](C(=O)O)C(C)C; NMeA = CN[CH](C)C(=O)O; ξIva = CCC(C)(N)C(=O)O; Aib = CC(C)(N)C(=O)O; βAla = NCCC(=O)O
# How the values were obtained:
# [1] = target: Calcium and integrin-binding protein 1 (Homo sapiens) (UniProt Q99828); experiment: Primary qHTS for Identification of Calcium Integrin Binding Protein 1 (CIB1) Competitor (AID 1508620);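 also: GST tagged CIB1 binding a fluorescein labelled alphaIIb integrin peptide tracer; top concentration of the series differs between compounds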
# In short: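 Fluorescence polarization competition: GST-tagged CIB1 (1 uM final) preincubated with compound 15 min at room temperature, then FITC-labelled alphaIIb peptide (100 nM final) added. After 15 min at room temperature, polarization read at Ex 480/Em 540.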
# [2] = target: Cytochrome P450 2C9 (Homo sapiens) (UniProt P11712); experiment: Cytochrome P450 family 2 subfamily C member 9 (CYP2C9) small molecule antagonists: luciferase biochemical (cell-free) qHTS assay (AID 1645842; active = well fitted curve in the direction sought with a large enough effect in the repeat runs; an effect the other way counts as inactive or inconclusive; also: nearly all actives have a fitted effect of over 55% in size; also: potency is read from the fitted curve at half-maximal effect)
# In short: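 P450-Glo CYP2C9 system: proluciferin substrate with enzyme in mix containing 0.4% BSA, 10 min at room temperature, then NADPH regeneration solution added and incubated 1 h at 37C. Detection reagent stopped reaction; luminescence read after 20 min as RLU.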
# [3] = Primary qHTS for inhibitors of nuclear receptor binding SET domain protein 2 (NSD2) in an isogenic RCH-ACV NSD2 p.E1099K mutant (9B) (AID 1645876); also: nearly all actives have a fitted effect of over 70% in size
# [4] = Primary qHTS for inhibitors of nuclear receptor binding SET domain protein 2 (NSD2) in an RCH-ACV wild type WT cells (2C) (AID 1645877); also: nearly all actives have a fitted effect of over 70% in size; also: potency is read from the fitted curve at half-maximal effect
# [5] = target: Catechol O-methyltransferase (Homo sapiens) (UniProt P21964); experiment: Confirmatory Screen for Target Class Profiling of Small Molecule Inhibitors of Methyltransferases (AID 1745852; calls by dose curve; also: potency is read from the fitted curve at half-maximal effect); conditions: MTase-Glo luminescence, SAH detection, recombinant enzyme; measured here: COMT max response; stronger effect = lower value
# [6] = target: Guanidinoacetate N-methyltransferase (Homo sapiens) (UniProt Q14353); experiment: as above; conditions: MTase-Glo luminescence, SAH detection, recombinant enzyme; activity change, negative = inhibition: at 57.3 µM (top of the series) unless noted
# [7] = target: Nicotinamide N-methyltransferase (Homo sapiens) (UniProt P40261); experiment: as above; conditions: MTase-Glo luminescence, SAH detection, recombinant enzyme; measured here: NNMT max response; stronger effect = lower value
# [8] = target: Phenylethanolamine N-methyltransferase (Homo sapiens) (UniProt P11086); experiment: as above; conditions: MTase-Glo luminescence, SAH detection, recombinant enzyme; measured here: PNMT max response; stronger effect = lower value
# [9] = target: N-terminal Xaa-Pro-Lys N-methyltransferase 1 (Homo sapiens) (UniProt Q9BV86); experiment: Confirmatory qHTS for Inhibitors of N-terminal methyltransferase 1 (NTMT1): MTaseGlo Assay (AID 1645874); also: nearly all actives have a fitted effect of over 65% in size; also: potency is read from the fitted curve at half-maximal effect;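 as to activity change, negative = inhibition: luminescence from SAH made as NTMT1 methylates SPKRIA peptide using SAM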
# In short: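 Room-temperature NTMT1 reaction, 30 min, with 100 uM SAM and 1 uM SPKRIA substrate; enzyme 125 nM. Read-out: MTase-Glo luminescence, normalized to no-enzyme and DMSO controls.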
# [10] = target: Rap guanine nucleotide exchange factor 3 (Homo sapiens) (UniProt O95398); experiment: Confirmatory qHTS for agonist of cAMP-regulated guanine nucleotide exchange factor 3 (EPAC1) (AID 1645881);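 also: EPAC1 catalysed release of BODIPY-GDP from Rap1B seen as fluorescence loss; nearly all actives have a fitted effect of over 75% in size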
# [11] = target: Rap guanine nucleotide exchange factor 4 (Homo sapiens) (UniProt Q8WZA2); experiment: Confirmatory qHTS for agonist of cAMP-regulated guanine nucleotide exchange factor 4 (EPAC2) (AID 1645884);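 also: nucleotide exchange releases bodipy-GDP from Rap1 and this lowers its fluorescence; nearly all actives have a fitted effect of over 65% in size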
# [12] = target: Rap guanine nucleotide exchange factor 4 (Homo sapiens) (UniProt Q8WZA2); experiment: Confirmatory qHTS for antagonist of cAMP-regulated guanine nucleotide exchange factor 4 (EPAC2) (AID 1645885); conditions: outcome: dose series up to 114 µM; also: nearly all actives have a fitted effect of over 25% in size
# [13] = target: Rap guanine nucleotide exchange factor 3 (Homo sapiens) (UniProt O95398); experiment: Counterscreen qHTS for antagonist of cAMP-regulated guanine nucleotide exchange factor 3 (EPAC1) (AID 1645888);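 also: fluorescence loss as bound BODIPY-GDP is released from Rap1B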
# In short: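 Rap1B–BODIPY-GDP (250 nM) with 50 uM GDP; compounds pin-transferred to 9.74 nM–152 uM final (activator) or from 7.32 nM upwards (inhibitor). Fluorescence Ex/Em 480/540 nm read at 5 and 30 min, then after adding cAMP or buffer, at room temperature.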
# Sequence of Phenylethanolamine N-methyltransferase (Homo sapiens) (P11086 whole entry, looked up): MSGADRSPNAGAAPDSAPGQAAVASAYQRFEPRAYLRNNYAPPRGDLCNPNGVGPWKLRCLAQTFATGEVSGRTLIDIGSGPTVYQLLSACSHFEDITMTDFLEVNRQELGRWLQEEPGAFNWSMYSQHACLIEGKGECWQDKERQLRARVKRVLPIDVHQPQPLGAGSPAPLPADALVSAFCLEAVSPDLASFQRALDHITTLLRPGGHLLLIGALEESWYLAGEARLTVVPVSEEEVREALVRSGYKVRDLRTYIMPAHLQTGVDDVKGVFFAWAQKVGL
# Sequence of N-terminal Xaa-Pro-Lys N-methyltransferase 1 (Homo sapiens) (Q9BV86 whole entry, looked up): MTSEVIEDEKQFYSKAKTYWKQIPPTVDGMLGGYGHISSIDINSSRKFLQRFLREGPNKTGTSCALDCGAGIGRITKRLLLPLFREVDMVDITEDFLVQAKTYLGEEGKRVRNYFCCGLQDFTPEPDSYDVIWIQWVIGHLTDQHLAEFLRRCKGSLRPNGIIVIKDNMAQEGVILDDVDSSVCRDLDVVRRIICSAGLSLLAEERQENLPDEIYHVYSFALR
# Sequence of Cytochrome P450 2C9 (Homo sapiens) (P11712 whole entry, looked up): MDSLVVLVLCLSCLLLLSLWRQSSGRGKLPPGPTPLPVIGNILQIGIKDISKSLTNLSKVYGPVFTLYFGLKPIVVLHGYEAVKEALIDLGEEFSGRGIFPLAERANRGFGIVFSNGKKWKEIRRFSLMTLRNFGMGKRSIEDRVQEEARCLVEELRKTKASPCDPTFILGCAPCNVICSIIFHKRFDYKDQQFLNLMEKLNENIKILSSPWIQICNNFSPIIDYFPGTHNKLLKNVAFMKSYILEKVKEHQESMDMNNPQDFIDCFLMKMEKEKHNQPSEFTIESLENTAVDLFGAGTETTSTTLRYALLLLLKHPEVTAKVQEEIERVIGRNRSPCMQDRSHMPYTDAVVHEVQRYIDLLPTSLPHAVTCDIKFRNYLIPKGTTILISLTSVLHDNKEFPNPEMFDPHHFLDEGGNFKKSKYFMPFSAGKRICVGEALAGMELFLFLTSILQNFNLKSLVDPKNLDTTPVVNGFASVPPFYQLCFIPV
# Sequence of Calcium and integrin-binding protein 1 (Homo sapiens) (Q99828 whole entry, looked up): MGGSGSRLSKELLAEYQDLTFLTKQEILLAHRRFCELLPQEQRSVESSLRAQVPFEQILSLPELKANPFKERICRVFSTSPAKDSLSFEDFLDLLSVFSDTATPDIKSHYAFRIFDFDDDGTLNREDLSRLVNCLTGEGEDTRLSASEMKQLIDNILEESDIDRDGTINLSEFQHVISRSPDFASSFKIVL
# Sequence of Catechol O-methyltransferase (Homo sapiens) (P21964 whole entry, looked up): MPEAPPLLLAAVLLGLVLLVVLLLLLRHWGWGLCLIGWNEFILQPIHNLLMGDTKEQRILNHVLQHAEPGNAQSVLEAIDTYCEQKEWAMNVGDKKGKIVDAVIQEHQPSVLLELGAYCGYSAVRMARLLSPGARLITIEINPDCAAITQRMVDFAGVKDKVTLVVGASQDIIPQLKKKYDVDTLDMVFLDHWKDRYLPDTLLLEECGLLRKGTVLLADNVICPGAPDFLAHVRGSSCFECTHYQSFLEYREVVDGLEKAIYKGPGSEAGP
# Sequence of Nicotinamide N-methyltransferase (Homo sapiens) (P40261 whole entry, looked up): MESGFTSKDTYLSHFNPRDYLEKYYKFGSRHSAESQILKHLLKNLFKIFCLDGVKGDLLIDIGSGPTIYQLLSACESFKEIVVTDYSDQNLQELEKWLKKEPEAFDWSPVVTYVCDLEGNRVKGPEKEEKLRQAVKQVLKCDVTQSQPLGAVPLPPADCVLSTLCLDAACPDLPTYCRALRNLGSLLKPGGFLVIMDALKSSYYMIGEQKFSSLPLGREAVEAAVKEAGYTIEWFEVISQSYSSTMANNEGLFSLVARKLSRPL
# Sequence of Rap guanine nucleotide exchange factor 4 (Homo sapiens) (Q8WZA2 whole entry, looked up): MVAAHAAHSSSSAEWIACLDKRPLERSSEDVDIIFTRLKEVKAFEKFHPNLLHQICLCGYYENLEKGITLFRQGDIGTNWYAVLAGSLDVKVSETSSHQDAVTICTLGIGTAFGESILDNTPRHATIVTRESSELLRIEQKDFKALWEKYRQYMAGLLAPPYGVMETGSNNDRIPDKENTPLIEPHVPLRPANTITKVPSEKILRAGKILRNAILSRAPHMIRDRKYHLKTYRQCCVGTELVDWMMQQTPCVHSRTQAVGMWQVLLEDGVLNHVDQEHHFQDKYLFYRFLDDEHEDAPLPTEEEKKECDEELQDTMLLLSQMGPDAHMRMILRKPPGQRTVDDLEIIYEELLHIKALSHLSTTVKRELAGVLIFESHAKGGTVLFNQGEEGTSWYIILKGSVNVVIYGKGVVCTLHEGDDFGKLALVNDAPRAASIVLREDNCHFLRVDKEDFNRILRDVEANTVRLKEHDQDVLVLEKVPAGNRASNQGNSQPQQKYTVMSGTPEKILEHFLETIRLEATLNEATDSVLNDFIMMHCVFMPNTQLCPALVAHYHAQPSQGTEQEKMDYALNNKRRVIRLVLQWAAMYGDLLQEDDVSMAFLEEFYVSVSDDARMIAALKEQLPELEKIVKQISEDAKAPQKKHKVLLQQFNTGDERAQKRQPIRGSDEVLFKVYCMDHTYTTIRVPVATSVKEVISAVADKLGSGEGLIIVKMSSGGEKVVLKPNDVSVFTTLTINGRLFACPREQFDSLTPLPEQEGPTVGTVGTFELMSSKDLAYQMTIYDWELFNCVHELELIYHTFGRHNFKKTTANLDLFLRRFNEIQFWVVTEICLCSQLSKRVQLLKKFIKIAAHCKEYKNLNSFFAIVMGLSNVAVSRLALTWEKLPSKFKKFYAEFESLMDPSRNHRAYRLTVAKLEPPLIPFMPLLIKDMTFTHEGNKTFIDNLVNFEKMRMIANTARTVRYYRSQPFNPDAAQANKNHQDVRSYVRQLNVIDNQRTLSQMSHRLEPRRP
# Sequence of Rap guanine nucleotide exchange factor 3 (Homo sapiens) (O95398 whole entry, looked up): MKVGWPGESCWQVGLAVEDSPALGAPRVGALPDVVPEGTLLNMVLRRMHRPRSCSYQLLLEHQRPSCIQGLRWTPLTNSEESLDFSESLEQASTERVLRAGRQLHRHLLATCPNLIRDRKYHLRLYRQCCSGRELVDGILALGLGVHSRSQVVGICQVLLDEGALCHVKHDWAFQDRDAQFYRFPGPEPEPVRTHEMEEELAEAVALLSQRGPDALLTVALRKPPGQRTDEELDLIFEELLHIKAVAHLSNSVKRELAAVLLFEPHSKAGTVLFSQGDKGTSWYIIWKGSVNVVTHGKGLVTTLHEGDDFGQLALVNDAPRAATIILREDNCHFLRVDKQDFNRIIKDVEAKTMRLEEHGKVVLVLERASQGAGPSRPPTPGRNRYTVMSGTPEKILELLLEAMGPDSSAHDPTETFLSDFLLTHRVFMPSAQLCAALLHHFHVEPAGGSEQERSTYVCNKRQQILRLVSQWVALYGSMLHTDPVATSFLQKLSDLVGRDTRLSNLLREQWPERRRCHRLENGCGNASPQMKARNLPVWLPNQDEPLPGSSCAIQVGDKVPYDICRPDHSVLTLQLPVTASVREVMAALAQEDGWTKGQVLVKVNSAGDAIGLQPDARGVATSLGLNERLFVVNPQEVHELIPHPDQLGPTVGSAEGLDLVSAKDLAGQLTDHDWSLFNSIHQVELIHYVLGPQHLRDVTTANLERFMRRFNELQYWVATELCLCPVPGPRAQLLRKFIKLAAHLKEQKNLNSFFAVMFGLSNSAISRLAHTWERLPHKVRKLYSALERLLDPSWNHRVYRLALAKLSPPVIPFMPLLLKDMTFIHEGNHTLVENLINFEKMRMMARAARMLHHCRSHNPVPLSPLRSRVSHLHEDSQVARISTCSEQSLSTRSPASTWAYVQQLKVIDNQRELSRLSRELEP
structure (smiles),measurement,setting,value
Cc1ccc(C)c(NC(=O)CNS(=O)(=O)c2ccc3[nH]c(=O)oc3c2)c1,Potency,[1],inactive
same,Potency,[2],inactive
same,Potency,[3],inactive
same,Potency,[4],inactive
C=CC(C)(O)CCC1C(C)(O)CCC2C(C)(C)CCCC21C (configuration not stated),Potency,[1],inactive
same,Potency,[3],inactive
CC(=O)NC(C(=O)OC1CCC(C)(C)C2CC=C3C(=O)OCC3C12C)C(C)C (configuration not stated),Potency,[1],inactive
same,Potency,[3],inactive
O=C(OCC1=CC(Cl)C(O)C(OC(=O)c2ccccc2)C1O)c1ccccc1 (configuration not stated),Potency,[1],inactive
same,Potency,[3],inactive
O=C(NCC(=O)N1CCCC1)Nc1ccc2ccccc2c1,Potency,[1],inactive
same,Potency,[2],inactive
same,Potency,[3],inactive
same,Potency,[4],inactive
same,activity,[5],1.31%
same,"activity change, negative = inhibition",[6],-10.4%
same,activity,[7],-23%
same,activity,[8],-8.32%
O=C(O)c1ccnc2cc(-c3nc4ccccc4n3CCN3CCCCC3)sc12,Potency,[1],inactive
same,Potency,[9],inactive
same,Potency,[3],inactive
same,Potency,[4],inactive
CCC(C)C(=O)O[C@H]1[C@@H](O[C@H]2O[C@H](CO)[C@@H](O)[C@H](O)[C@H]2O)O[C@H](CO)[C@@H](O)[C@@H]1O (some centres not stated),Potency,[1],inactive
same,Potency,[3],inactive
CC(C)(O)C1OC1C1=CC(=O)C2(C)OC2C1O (configuration not stated),Potency,[1],inactive
same,Potency,[3],inactive
O=C(N[C@@H]1CC[C@@H](c2cccc(F)c2F)CN(CC(F)(F)F)C1=O)N1CCC(n2c(=O)[nH]c3ncccc32)CC1,Potency,[1],inactive
same,Potency,[2],12 µM (active)
same,Potency,[4],16.3 µM (active)
CN(C)C(=O)C(O)C(Cc1ccccc1)NC(=O)c1cc2cc(Cl)ccc2[nH]1 (configuration not stated),Potency,[1],inactive
same,Potency,[2],10.7 µM (active)
same,Potency,[3],inactive
same,Potency,[4],inactive
CO[C@H]1c2cc(C(C)C)c(O)c(O)c2[C@@]23CCCC(C)(C)C2[C@@H]1OC3=O (some centres not stated),Potency,[1],inactive
same,Potency,[3],inactive
Cc1cc(C)c2nc(-c3ccccn3)cc(C(=O)Nc3ccc(S(=O)(=O)Nc4onc(C)c4C)cc3)c2c1,Potency,[1],inactive
same,Potency,[2],26.8 µM (active)
same,outcome,[10],inactive
same,outcome,[11],inactive
same,outcome,[12],inactive; activator; fitted 7.5686 uM
same,outcome,[13],inactive
CC1(C)CC[C@]2(C(=O)O)CC[C@]3(C)C(=CCC4[C@@]5(C)CC[C@H](O[C@@H]6O[C@H](C(=O)O)[C@@H](O)[C@H](O[C@@H]7O[C@H](CO)[C@H](O)[C@H](O)[C@H]7O)[C@H]6O[C@@H]6O[C@H](CO)[C@@H](O)[C@H](O)[C@H]6O)C(C)(C)C5CC[C@]43C)[C@@H]2C1 (some centres not stated),"activity change, negative = inhibition",[1],10.7% [at 12.4 µM] (inactive)
same,"activity change, negative = viability loss",[3],-9.66% [at 4.96 µM] (inactive)
CC(C)c1cc2c(c(O)c1O)[C@@]13CCCC(C)(C)C1[C@@H](O)[C@@H]2OC3=O (some centres not stated),Potency,[1],inactive
same,Potency,[9],inactive
same,activity,[5],-82.4%
same,"activity change, negative = inhibition",[6],-4.37%
same,activity,[7],-4.78%
same,activity,[8],-0.254%
COc1ccc(-n2c(=O)[nH]c3cc(C(=O)NCc4ccc(Cl)cc4)sc3c2=O)nc1OC,Potency,[1],inactive
same,Potency,[2],9.52 µM (active)
same,Potency,[3],inactive
same,Potency,[4],inactive
COC(=O)C(CC1(OC(=O)C(C)C)c2ccccc2N2C(=O)C(C)(C)N(O)C21)n1cnc2ccccc2c1=O (configuration not stated),Potency,[1],inactive
same,Potency,[3],inactive
O=C(N[C@H](Cc1ccccc1)C(=O)O)c1sc2cc(F)ccc2c1Cl,Potency,[1],inactive
same,Potency,[2],16.9 µM (active)
same,Potency,[3],inactive
same,Potency,[4],inactive
O=C(Nc1cc(-c2ccccc2)nn1-c1ccccc1F)c1ccc([N+](=O)[O-])cc1,Potency,[1],inactive
same,Potency,[2],6.74 µM (active)
same,Potency,[4],inactive
C=C1C(OC(C)=O)C(=O)C2C(C)(C)C(O)CCC2(C)C1CC(OC(C)=O)/C(C)=C/COC(C)=O (configuration not stated),Potency,[1],inactive
same,Potency,[3],inactive
C=C1CC[C@@H]2C(C)(C)CCC[C@@]2(C)[C@@H]1CC/C(=C/C(=O)OC)COC(C)=O,Potency,[1],inactive
same,Potency,[3],inactive
C=Cc1cc2oc(-c3ccc(O)c(F)c3)nc2cc1O,Potency,[1],inactive
same,Potency,[9],31.6 µM (active)
same,activity,[5],-57%
same,Potency,[6],30.4 µM (active)
same,activity,[7],-39.5%
same,activity,[8],-56.3%
CCC(C)C1NC(=O)C2CCCN2C(=O)C(CC(O)CO)OC(=O)CCNC(=O)C(C)N(C)C(=O)C(C(C)C)N(C)C1=O (configuration not stated) (cyclo([X13]PI[NMeV][NMeA][βAla]); configuration not given here),Potency,[1],inactive
same,Potency,[3],inactive
C=C1CCC2C(C)(C)CC(=O)CC2(C)C1CCC(C)CCO (configuration not stated),Potency,[1],inactive
same,Potency,[3],inactive
On1ncc(C2CCNCC2)c1-c1cccc(-c2ccccc2)c1,Potency,[1],inactive
same,Potency,[2],inactive
same,Potency,[4],inactive
CC[C@@H](C)[C@H](NC(=O)C(C)(C)NC(=O)[C@H](CCC(N)=O)NC(=O)C(C)(CC)NC(=O)[C@H](Cc1c[nH]c2ccccc12)NC(C)=O)C(=O)N[C@H](C(=O)NC(C)(C)C(=O)N[C@@H](CC(C)C)C(=O)NC(C)(C)C(=O)N1CCC[C@H]1C(=O)N[C@@H](CCC(N)=O)C(=O)NC(C)(C)C(=O)N1CC(O)C[C@H]1C(=O)NC(C)(CC)C(=O)C1CC[C@@H](C(=O)N[C@@H](Cc2ccccc2)C(=O)NCC(=O)O)N1)C(C)O (some centres not stated) (Ac-W[ξIva]Q[Aib][aIle][Thr(3ξ)][Aib]L[Aib]PQ[Aib][X8]-X9),"activity change, negative = inhibition",[1],3.33% [at 12.4 µM] (inactive)
same,"activity change, negative = viability loss",[3],-38.6% [at 4.96 µM] (inactive)
C/C=C1/[C@H](O[C@@H]2O[C@H](CO)[C@@H](O)[C@H](O)[C@H]2O)OC=C2C(=O)O[C@@H]3C[C@@H](C(C)CO)[C@H](COC(=O)C[C@H]21)[C@H]3C (some centres not stated),Potency,[1],inactive
same,Potency,[3],inactive
CCC(C)C1NC(=O)C2C(C)CCN2C(=O)C(CC(O)CO)OC(=O)CCNC(=O)C(C)N(C)C(=O)C(C(C)C)N(C)C1=O (configuration not stated),Potency,[1],inactive
same,Potency,[3],inactive
C=C1CC[C@@]2(OC1)O[C@H]1CC3[C@@H]4CC=C5C[C@@H](O)C[C@@H](O[C@@H]6OC[C@H](O)[C@H](O)[C@H]6O[C@@H]6O[C@@H](C)[C@H](O)[C@@H](O)[C@H]6O)[C@]5(C)C4CC[C@]3(C)[C@H]1[C@@H]2C (some centres not stated),Potency,[1],inactive
same,Potency,[3],inactive
